Active and inactive are the calls of the source. Rule for the calls: active = hit-call score of the fitted dose curve at least 0.9, where 1 is the maximum; inactive = score below 0.9.
Tests used:
[1] = read-out: Human Leukocyte Antigen - DR isotype (HLADR), HLA-DRA (gene 3122); experiment: BSK_CASM3C_HLADR: BioMAP Diversity Plus: CASM3C Assay for Human Leukocyte Antigen - DR isotype (HLADR) Biomarker Activity (AID 2283043); conditions: primary human coronary artery smooth muscle cells; actives raise or lower the signal;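 note: cell-surface HLA-DR protein level quantified by ELISA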
[2] = read-out: Macrophage colony-stimulating factor (MCSF), CSF1 (gene 1435); experiment: BSK_CASM3C_MCSF: BioMAP Diversity Plus: CASM3C Assay for Macrophage colony-stimulating factor (MCSF) Biomarker Activity (AID 2283044); conditions: primary human coronary artery smooth muscle cells; actives raise or lower the signal;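 note: M-CSF protein amount quantified by ELISA after 24 h exposure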
[3] = read-out: Low-density lipoprotein receptor (LDLR), LDLR (gene 3949); experiment: BSK_CASM3C_LDLR: BioMAP Diversity Plus: CASM3C Assay for Low-density lipoprotein receptor (LDLR) Biomarker Activity (AID 2283045); conditions: primary human coronary artery smooth muscle cells; actives raise or lower the signal;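 note: LDLR protein level on the cell surface quantified by ELISA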
[4] = read-out: Monocyte Chemoattractant Protein-1 (MCP1), CCL2 (gene 6347); experiment: BSK_CASM3C_MCP1: BioMAP Diversity Plus: CASM3C Assay for Monocyte Chemoattractant Protein-1 (MCP1) Biomarker Activity (AID 2283046); conditions: primary human coronary artery smooth muscle cells; actives raise or lower the signal;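 note: MCP-1 level quantified by ELISA 24 h after dosing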
[5] = BSK_CASM3C_Proliferation: Cell Proliferation Assessment in the BioMAP Diversity Plus: CASM3C Assay (AID 2283047); conditions: primary human coronary artery smooth muscle cells;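 note: sulforhodamine B total protein stain as relative cell number at 560 nm; sub-confluent cells exposed 48 h before staining; fitted both ways against DMSO so gain or loss of cell number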
[6] = read-out: Monokine induced gamma interferon (MIG), CXCL9 (gene 4283); experiment: BSK_CASM3C_MIG: BioMAP Diversity Plus: CASM3C Assay for Monokine induced gamma interferon (MIG) Biomarker Activity (AID 2283048); conditions: primary human coronary artery smooth muscle cells; actives raise or lower the signal;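 note: MIG protein level measured by ELISA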
[7] = read-out: serum amyloid A (SAA), SAA1 (gene 6288); experiment: BSK_CASM3C_SAA: BioMAP Diversity Plus: CASM3C Assay for serum amyloid A (SAA) Biomarker Activity (AID 2283049); conditions: primary human coronary artery smooth muscle cells; actives raise or lower the signal;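 note: SAA protein level quantified by ELISA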
[8] = BSK_CASM3C_SRB: Viability Assessment in the BioMAP Diversity Plus: CASM3C Assay (AID 2283050); conditions: primary human coronary artery smooth muscle cells;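 note: cells exposed to compound for 24 h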
[9] = read-out: Thrombomodulin, THBD (gene 7056); experiment: BSK_CASM3C_Thrombomodulin: BioMAP Diversity Plus: CASM3C Assay for Thrombomodulin Biomarker Activity (AID 2283051); conditions: primary human coronary artery smooth muscle cells; actives raise or lower the signal;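 note: thrombomodulin protein level measured by ELISA 24 h after dosing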
[10] = read-out: Tissue Factor, F3 (gene 2152); experiment: BSK_CASM3C_TissueFactor: BioMAP Diversity Plus: CASM3C Assay for Tissue Factor Biomarker Activity (AID 2283052); conditions: primary human coronary artery smooth muscle cells; actives raise or lower the signal;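 note: cell surface tissue factor protein level read by ELISA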
[11] = read-out: Interferon-gamma inducible Protein 10 (IP10), CXCL10 (gene 3627); experiment: BSK_hDFCGF_IP10: BioMAP Diversity Plus: hDFCGF Assay for Interferon-gamma inducible Protein 10 (IP10) Biomarker Activity (AID 2283053); conditions: primary human foreskin fibroblasts; actives raise or lower the signal
Procedure, shortened: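 IP-10 levels, quantified by ELISA, are taken from human foreskin fibroblast cultures 24 h after chemical treatment, with DMSO serving as negative control and baseline for bidirectional analysis.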

[12] = read-out: Urokinase-type plasminogen activator receptor (uPAR), PLAUR (gene 5329); experiment: BSK_CASM3C_uPAR: BioMAP Diversity Plus: CASM3C Assay for Urokinase-type plasminogen activator receptor (uPAR) Biomarker Activity (AID 2283054); conditions: primary human coronary artery smooth muscle cells; actives raise or lower the signal;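 note: cell-surface uPAR protein level quantified by ELISA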
[13] = read-out: Vascular cell adhesion molecule 1 (VCAM1), VCAM1 (gene 7412); experiment: BSK_CASM3C_VCAM1: BioMAP Diversity Plus: CASM3C Assay for Vascular cell adhesion molecule 1 (VCAM1) Biomarker Activity (AID 2283055); conditions: primary human coronary artery smooth muscle cells; actives raise or lower the signal;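 note: VCAM-1 protein level quantified by ELISA on the cells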
[14] = read-out: Collagen III, COL3A1 (gene 1281); experiment: BSK_hDFCGF_CollagenIII: BioMAP Diversity Plus: hDFCGF Assay for Collagen III Biomarker Activity (AID 2283056); conditions: primary human foreskin fibroblasts; actives raise or lower the signal
Procedure, shortened: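 hDFCGF primary human dermal fibroblasts; 24 h chemical exposure; collagen III by ELISA; bidirectional curve fit vs DMSO baseline (gain or loss of signal).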

[15] = read-out: Interleukin-8 (IL8), CXCL8 (gene 3576); experiment: BSK_hDFCGF_IL8: BioMAP Diversity Plus: hDFCGF Assay for Interleukin-8 (IL8) Biomarker Activity (AID 2283058); conditions: primary human foreskin fibroblasts; actives raise or lower the signal
Procedure, shortened: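 ELISA read-out of IL-8 from primary human foreskin fibroblast cultures taken 24 h after dosing; values are bidirectional fits relative to DMSO vehicle.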

[16] = read-out: Macrophage colony-stimulating factor (MCSF), CSF1 (gene 1435); experiment: BSK_hDFCGF_MCSF: BioMAP Diversity Plus: hDFCGF Assay for Macrophage colony-stimulating factor (MCSF) Biomarker Activity (AID 2283060); conditions: primary human foreskin fibroblasts; actives raise or lower the signal
Procedure, shortened: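 ELISA read-out of M-CSF in human dermal foreskin fibroblast cultures, 24 h after chemical dosing; gain or loss of signal fitted bidirectionally relative to DMSO baseline.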

[17] = BSK_hDFCGF_SRB: Viability Assessment in the BioMAP Diversity Plus: hDFCGF Assay (AID 2283061); conditions: primary human foreskin fibroblasts;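 note: cells exposed to compound for 24 h before the read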
Procedure, shortened: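 Primary human foreskin fibroblasts; 24 h post-dose; fixed 10% TCA, stained 0.1% SRB, A560 read; total protein as overt cytotoxicity measure; curves fit bidirectionally vs DMSO control.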

[18] = read-out: TIMP metallopeptidase inhibitor 1 (TIMP1), TIMP1 (gene 7076); experiment: BSK_hDFCGF_TIMP1: BioMAP Diversity Plus: hDFCGF Assay for TIMP metallopeptidase inhibitor 1 (TIMP1) Biomarker Activity (AID 2283062); conditions: primary human foreskin fibroblasts; actives raise or lower the signal
Procedure, shortened: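 ELISA readout of TIMP-1 from human dermal foreskin fibroblast cultures 24 h post-dosing. Curves were fitted in both directions against DMSO baseline, with SRB total-protein staining in parallel cultures as a cytotoxicity check.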

[19] = BSK_hDFCGF_Proliferation: Cell Proliferation Assessment in the BioMAP Diversity Plus: hDFCGF Assay (AID 2283059); conditions: primary human foreskin fibroblasts;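 note: curves fitted for both rise and fall of signal versus DMSO baseline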
Procedure, shortened: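 Total protein read at 560 nm after 0.1% SRB staining of TCA-fixed human skin fibroblasts, […]. Activity is fitted in both directions relative to DMSO as baseline.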

[20] = read-out: Epidermal growth factor receptor (EGFR), EGFR (gene 1956); experiment: BSK_hDFCGF_EGFR: BioMAP Diversity Plus: hDFCGF Assay for Epidermal growth factor receptor (EGFR) Biomarker Activity (AID 2283057); conditions: primary human foreskin fibroblasts; actives raise or lower the signal
Procedure, shortened: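 Measured by ELISA: EGFR levels on primary human foreskin fibroblasts 24 h after chemical treatment, analysed relative to DMSO with bidirectional fitting.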

Measured: AC50

CCCN(C1CCN(C(=O)C2CCNCC2)CC1)[C@@H]1CCc2ccc(OC)cc2C1
active: [3] 35 µM
not listed: [19] | [20]
inactive: all other assays above

CC(=O)c1ccc2c(c1)[C@H](NC(=O)c1ccc(F)cc1)[C@@H](O)C(C)(C)O2
not listed: [19] | [20]
inactive: all other assays above

O=c1[nH]c2ccc(S(=O)CCN3CCC(Cc4ccc(F)cc4)CC3)cc2o1 (centres undefined)
active: [14] 13.9 µM
not listed: [19] | [20]
inactive: all other assays above

CC(C)=CCCC(C)=CC=O
not listed: [19] | [20]
inactive: all other assays above

CCc1cc(SCc2sc(-c3ccc(C(F)(F)F)cc3)nc2CN2CCN(c3ccc(OC)cc3)CC2)ccc1OCC(=O)O
active: [1] 18.7 µM | [2] 36.1 µM | [3] 31.7 µM | [4] 37.4 µM | [5] 15.8 µM | [6] 39.1 µM | [7] 31.9 µM | [8] 30.1 µM | [9] 35.1 µM | [11] 2.18 µM | [12] 15.3 µM | [13] 33 µM | [14] 3.97 µM | [15] 5.15 µM | [16] 3.28 µM | [17] 2 µM | [18] 2.53 µM
inactive: [10]

Nc1ccc(Nc2ccccc2)cc1
active: [5] 20 µM | [9] 3.23 µM | [12] 2.33 µM
not listed: [19] | [20]
inactive: all other assays above

NC(=O)NO
not listed: [20]
inactive: all other assays above

C1=CCCC=CCCC=CCC1
not listed: [20]
inactive: all other assays above

O=C(O)c1cccc(Oc2ccccc2)c1
not listed: [19] | [20]
inactive: all other assays above

Cc1[nH]cnc1C[C@H]1CCc2c(C)c3ccccc3n2C1=O
active: [3] 18.5 µM | [5] 26.4 µM | [12] 22 µM | [14] 19.2 µM | [19] 21.9 µM
not listed: [20]
inactive: all other assays above

CCCCC(CC)COC(=O)c1ccc(C(=O)OCC(CC)CCCC)cc1 (centres undefined)
not listed: [19] | [20]
inactive: all other assays above

CCOC(=O)c1ccc(C2CCC(NC[C@H](O)COc3ccc(O)c(NS(C)(=O)=O)c3)CC2)cc1 (some centres undefined)
inactive: [4] | [6] | [7] | [10] | [12]
active: [1] 30.8 µM | [2] 24.2 µM | [3] 11.2 µM | [5] 26.9 µM | [8] 15.7 µM | [9] 18.7 µM | [11] 21.8 µM | [13] 18.7 µM | [14] 13.4 µM | [15] 27.2 µM | [16] 10.2 µM | [17] 5.64 µM | [18] 13.4 µM

O=C(O)CC(O)C(=O)O (centres undefined)
not listed: [20]
inactive: all other assays above

CC(C)(O)c1coc(S(=O)(=O)NC(=O)Nc2c3c(cc4c2CCC4)CCC3)c1
not listed: [20]
inactive: all other assays above

O=C1CCCCCN1
not listed: [19] | [20]
inactive: all other assays above

O=C(OC[C@H]1O[C@@H](OC(=O)c2cc(O)c(O)c(OC(=O)c3cc(O)c(O)c(O)c3)c2)[C@H](OC(=O)c2cc(O)c(O)c(OC(=O)c3cc(O)c(O)c(O)c3)c2)[C@@H](OC(=O)c2cc(O)c(O)c(OC(=O)c3cc(O)c(O)c(O)c3)c2)[C@@H]1OC(=O)c1cc(O)c(O)c(OC(=O)c2cc(O)c(O)c(O)c2)c1)c1cc(O)c(O)c(OC(=O)c2cc(O)c(O)c(O)c2)c1
active: [1] 6.1 µM | [4] 6.1 µM | [5] 10 µM | [11] 0.986 µM | [19] 3.77 µM | [16] 1.21 µM
not listed: [14]
inactive: all other assays above

CC(C)CC(C)(O)C#CC(C)(O)CC(C)C (centres undefined)
not listed: [19] | [20]
inactive: all other assays above

CN(C)c1ccc(Cc2ccc(N(C)C)cc2)cc1
active: [9] 20 µM | [12] 2.98 µM
not listed: [2] | [19] | [20]
inactive: all other assays above

COCCOc1cc2cc(C(=O)NC3CCN(C(C)C)CC3)n(CC(=O)Nc3ccc(Cl)cn3)c2cn1
not listed: [19] | [20]
inactive: all other assays above

CCCCCCc1ccc(O)cc1O
active: [3] 11.9 µM | [5] 32.6 µM | [9] 4.48 µM | [11] 29.8 µM | [14] 17.5 µM | [16] 28.1 µM | [17] 31.2 µM | [18] 33.2 µM
not listed: [15] | [19] | [20]
inactive: all other assays above

— PubChem BioAssay (EPA / NIEHS)
